The nature of assay [1]: qHTS assay for small molecule agonists of the p53 signaling pathway - cell viability (AID 651633; calls by dose curve; note: nearly all actives have a fitted effect of over 30% in size; note: potency is the fitted concentration of half-maximal effect). In a few lines:
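p53RE-bla cells were treated with compound for 16 hours at 37 C. Cytotoxicity was then measured as CellTiter-Glo luminescence after 30 min at room temperature.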
For orientation: qHTS replaces the single test concentration by a dilution series.

Assay [2] is described as follows: qHTS assay for small molecules that induce genotoxicity in human embryonic kidney cells expressing luciferase-tagged ATAD5 - cell viability (AID 651634; calls by dose curve; note: nearly all actives have a fitted effect of over 25% in size; note: potency is the fitted concentration of half-maximal effect). In a few lines:
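15.5 hr compound or vehicle exposure of HEK293T cells expressing luciferase-tagged ATAD5 at 37C; live-cell protease activity is read by fluorescence after 30 min of CellTiter-Fluor.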

Assay [3] can be described thus: qHTS assay for small molecule disruptors of the mitochondrial membrane potential - cell viability (AID 720634; calls by dose curve; note: nearly all actives have a fitted effect of over 20% in size; note: potency is the fitted concentration of half-maximal effect). In a few lines:
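In this qHTS format, HepG2 cells plated overnight were pinned with compound, incubated 1 hr, and assayed for ATP luminescence with CellTiter-Glo after m-MPI dye addition.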

Assay [4] in a line: qHTS assay to test for compound auto fluorescence at 590 nm (red) in HepG2 cells (AID 720674). An outline of the steps: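 Fluorescence at 590 nm emission following 540 nm excitation was recorded from HepG2 wells one hour after compound transfer, with DMSO-only wells as vehicle and Rose Bengal sodium equivalency as the scale.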
A short description of assay [5]: qHTS assay to test for compound auto fluorescence at 535 nm (green) in HepG2 cells (AID 720675).
The nature of assay [6]: qHTS assay to test for compound auto fluorescence at 460 nm (blue) in HEK293 cells (AID 720678). Note: potency is the fitted concentration of half-maximal effect. In a few lines:
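Blue-channel (Ex/Em 405/460 nm) intensity measured in HEK293 cultures after overnight compound exposure at 37C; signal expressed relative to triamterene. Cells plated 2,000 per well in 10% dialyzed FBS medium and allowed 4-5 hr to attach.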

The nature of assay [7]: qHTS assay to test for compound auto fluorescence at 590 nm (red) in HEK293 cells (AID 720679). In a few lines: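 Red-channel autofluorescence (Ex/Em 540/590 nm; Rose Bengal sodium reference) was measured after overnight 37C, 5% CO2 exposure of attached HEK293 cells, 2,000 per well in medium with 10% dialyzed FBS.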
Assay [8] in a line: qHTS assay to test for compound auto fluorescence at 535 nm (green) in HEK293 cells (AID 720680).
The nature of assay [9]: qHTS assay to test for compound auto fluorescence at 460 nm (blue) in HEK293 cell free culture (AID 720681). In a few lines:
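Compounds were added to cell-free DMEM with 10% FBS and fluorescence read directly. The blue channel used 405 nm excitation and 460 nm emission, with triamterene as the reference fluorophore.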

Assay [10] can be described thus: qHTS assay to test for compound auto fluorescence at 535 nm (green) in HEK293 cell free culture (AID 720682). An outline of the steps: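 Measurement is a direct plate read of green fluorescence (485 nm in, 535 nm out) after compound addition to serum-supplemented DMEM lacking cells, with fluorescein used to express intensities.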
A short description of assay [11]: qHTS assay to test for compound auto fluorescence at 590 nm (red) in HEK293 cell free culture (AID 720683). An outline of the steps: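 Cell-free wells of DMEM with 10% FBS received compound, and intrinsic fluorescence was read at excitation/emission 540/590 nm. Values expressed as equivalence to Rose Bengal sodium.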
Assay [12] is described as follows: qHTS assay to test for compound auto fluorescence at 590 nm (red) in HepG2 cell free culture (AID 720684). In a few lines:
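Auto fluorescence equivalency versus Rose Bengal sodium, red channel Ex/Em 540/590 nm; compounds in cell-free MEM/10% FBS; DMSO vehicle control.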

Assay [13] is described as follows: qHTS assay to test for compound auto fluorescence at 460 nm (blue) in HepG2 cell free culture (AID 720685). Note: potency is the fitted concentration of half-maximal effect. In a few lines: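 Cell-free plates of MEM plus 10% FBS received 23 nL compound or DMSO vehicle; blue-channel (405/460 nm) intensity scored against triamterene as reference fluorophore.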
A short description of assay [14]: qHTS assay to test for compound auto fluorescence at 535 nm (green) in HepG2 cell free culture (AID 720686).
A short description of assay [15]: qHTS assay to test for compound auto fluorescence at 460 nm (blue) in HepG2 cells (AID 720687). Note: potency is the fitted concentration of half-maximal effect. In a few lines:
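HepG2 cells in MEM with 10% FBS, attached overnight at 37 C, were exposed to compound or DMSO for 1 hr at 37 C, 5% CO2. Blue fluorescence was read at 405/460 nm, with triamterene as reference fluorophore.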

Assay [16] has as its target Glucocorticoid receptor (Homo sapiens) (UniProt P04150). Description: qHTS assay to identify small molecule agonists of the glucocorticoid receptor (GR) signaling pathway (AID 720691; active = well fitted activation curve with a large enough effect in the signal ratio in the repeat runs, not every such curve was filed as active; the % refers to the signal ratio; note: potency is the fitted concentration of half-maximal effect). To be noted: GR-bla HeLa, beta-lactamase reporter ratio, 18 h; activation: at 62.4 µM (top of the series). In a few lines:
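Measures GR pathway activation through a GRE-beta-lactamase reporter stably integrated in HeLa cells, with 18 h compound treatment at 37 C and fluorescence detection using a FRET substrate.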

Assay [17] in a line: qHTS assay for small molecule disruptors of the mitochondrial membrane potential (AID 720635). Note: potency is the fitted concentration of half-maximal effect. An outline of the steps: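 HepG2 cells exposed to compound 1 hr at 37C, then Mito-MPS dye 30 min. Ratio read of aggregate (540/590 nm) versus monomer (490/535 nm) fluorescence.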
Assay [18] addresses Glucocorticoid receptor (Homo sapiens) (UniProt P04150). Description: qHTS assay to identify small molecule antagonists of the glucocorticoid receptor (GR) signaling pathway (AID 720692; active = well fitted inhibition curve with a large enough effect in the signal ratio in the repeat runs, not every such curve was filed as active; the % refers to the signal ratio). In a few lines: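 Tox21 10K library screened in concentration-response for blockade of dexamethasone (5 nM final)-induced GRE-bla reporter activity in HeLa cells; 18 h treatment, fluorescence read.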

For 15 compounds, Potency and outcome results are on record in PubChem BioAssay (Tox21).

Several values for one entry are separate records, joined by “and”; a condition that tells them apart may be missing. Equal values may be shown once. Unmarked numbers belong to inactive results. Records with an inconclusive call do not appear. Activity calls are given as the source filed them. Unless noted, calls come from the whole dose curve; as a rule, active = well fitted curve in the direction sought with a large enough effect in the repeat runs; inconclusive = weak or mixed curves; inactive = no such curve, though single readings can be large; an effect the other way counts as inactive or inconclusive.
Tags give direction and shape of the fitted curve or compound fluorescence and quenching.

Sequence of Glucocorticoid receptor (Homo sapiens) (P04150 whole entry, looked up): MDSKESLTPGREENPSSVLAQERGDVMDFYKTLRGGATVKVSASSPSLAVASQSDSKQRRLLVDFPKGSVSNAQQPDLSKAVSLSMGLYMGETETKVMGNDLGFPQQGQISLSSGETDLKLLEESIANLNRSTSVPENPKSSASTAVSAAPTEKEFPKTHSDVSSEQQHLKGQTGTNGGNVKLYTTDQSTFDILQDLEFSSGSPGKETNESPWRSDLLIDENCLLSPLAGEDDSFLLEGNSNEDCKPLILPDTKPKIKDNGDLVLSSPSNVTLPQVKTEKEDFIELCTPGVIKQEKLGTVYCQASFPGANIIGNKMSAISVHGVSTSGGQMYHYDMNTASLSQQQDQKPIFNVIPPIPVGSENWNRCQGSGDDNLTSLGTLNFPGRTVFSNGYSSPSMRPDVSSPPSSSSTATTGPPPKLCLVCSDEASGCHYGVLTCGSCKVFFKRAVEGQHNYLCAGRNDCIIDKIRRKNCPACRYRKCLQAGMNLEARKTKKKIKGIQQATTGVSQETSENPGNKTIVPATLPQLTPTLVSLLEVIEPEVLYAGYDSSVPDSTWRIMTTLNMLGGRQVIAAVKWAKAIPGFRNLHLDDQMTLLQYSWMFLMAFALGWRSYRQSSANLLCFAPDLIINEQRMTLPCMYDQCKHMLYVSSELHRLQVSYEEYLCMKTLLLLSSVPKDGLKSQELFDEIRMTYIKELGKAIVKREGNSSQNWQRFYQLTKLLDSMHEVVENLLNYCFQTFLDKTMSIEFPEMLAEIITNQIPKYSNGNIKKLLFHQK

`COc1ccc(CN2CCN(C(c3ccc(F)cc3)c3ccc(F)cc3)CC2)c(OC)c1OC`: the Potency is 26.6 µM (active) in [1], 21.1 µM (active) in [2] and 4.77 µM (active) in assay [16]. For the same compound, the Potency entry in [3], in [4], in assay [5], in assay [6], in assay [7] and in [9] was “inactive” in each case. Further, the Potency entry in assay [11], in assay [12], in assay [13], in assay [14] and in assay [15] was “inactive” each time. The compound was called inactive in [8] and in [10].

In the case of `O=[N+]([O-])c1cc([N+](=O)[O-])c2ccc(S(=O)(=O)O)cc2c1O`, the Potency entry in assay [1], in assay [3], in assay [17], in [4], in [5] and in assay [6] was “inactive” in each case. The Potency result in [7], in assay [9], in assay [11], in assay [13], in assay [14] and in [15] was “inactive” in each case. In assay [2], the Potency was 21.6 µM (active). For the same compound, the call in [8] and in [10] was inactive.

Turning to `C[n+]1cc2c3c(ccc2c2ccc4cc5c(cc4c21)OCO5)OCO3`, the Potency in assay [1] was 1.5 µM (active); in assay [2] it was 11.9 µM (active); in assay [3], 11.9 µM (active); in [17], 8.41 µM (active). In addition, the Potency entry in assay [4], in assay [5], in assay [6], in assay [7], in [9] and in assay [11] was “inactive” in each case. The Potency result in assay [12], in assay [13] and in [15] was “inactive” throughout. Besides, the outcome in assay [8] and in assay [10] was inactive.

As to `OCCN(CCO)c1nc(N2CCCCC2)c2nc(N(CCO)CCO)nc(N3CCCCC3)c2n1`, the Potency entry in assay [3], in [4], in assay [5], in [7], in [11] and in assay [12] was “inactive” in each case. Moreover, the Potency in assay [6], in [13] and in assay [15] was 12.6 µM [fluorescent] (active) each time. Moreover, the compound was classed as inactive in assay [8] and in assay [10].

On to `Oc1ccc2cc(SSc3ccc4cc(O)ccc4c3)ccc2c1`, for which the Potency entry in [1], in assay [3], in assay [4], in assay [5], in [6] and in [7] was “inactive” in each case. Besides, the Potency result in assay [9], in assay [11], in assay [12], in assay [13], in assay [14] and in assay [15] was “inactive” throughout. Further, in [17], the Potency is 38.6 µM (active) and 24.3 µM (active). The compound was classed as inactive in [8] and in assay [10].

`NNc1nc(-c2ccc([N+](=O)[O-])cc2)cs1`: the Potency is 24.3 µM (active) in assay [2], 17.2 µM (active) in [3] and 1.37 µM (active) in [17]. Besides, the Potency entry in [4], in assay [5], in assay [6], in [7], in [11] and in assay [12] was “inactive” throughout. The Potency entry in assay [14] and in assay [15] was “inactive” throughout. The outcome in assay [8] was inactive.

Take `On1ccccc1=S`: the Potency entry in assay [1], in [3], in assay [4], in assay [5], in [6] and in [7] was “inactive” throughout. For the same compound, the Potency result in assay [11], in assay [12], in [13], in assay [14], in [15] and in assay [16] was “inactive” in each case. Also, the Potency in [17] was 0.762 µM (active). Besides, the outcome in [8] was inactive.

With `S=c1[nH]c2ccccc2s1`, the Potency entry in assay [1], in [2], in assay [3], in [4], in assay [5] and in assay [6] was “inactive” throughout. The Potency entry in [7], in [9], in assay [11], in assay [12], in assay [13] and in [14] was “inactive” in each case. Besides, the Potency result in [15], in [16] and in assay [18] was “inactive” throughout. In addition, in assay [17], the Potency is 26.6 µM (active) and 27.3 µM (active). Also, the compound was called inactive in assay [8] and in [10].

On to `CCC(N)(CO)CO`, for which the Potency entry in assay [1], in assay [2], in assay [3], in assay [17], in [4] and in [5] was “inactive” in each case. In addition, the Potency result in assay [6], in assay [7], in [9], in [11], in assay [12] and in assay [13] was “inactive” each time. Besides, the Potency result in assay [14], in [15], in [16] and in assay [18] was “inactive” throughout. Also, the compound was classed as inactive in [8] and in [10].

With `CCCCCCCC[N+](CCCCCCCC)(CCCCCCCC)CCCCCCCC`, the Potency in [1] was 13.7 µM (active); in assay [2] it was 30.6 µM (active); in [3], 27.3 µM (active); in [17], 0.0768 µM (active). The Potency entry in assay [4], in [6], in [7], in [11], in assay [12] and in [13] was “inactive” throughout. Also, the Potency entry in assay [14] and in assay [15] was “inactive” throughout. For the same compound, the call in [8] and in assay [10] was inactive.

For `Oc1ccc(N=Nc2ccccc2)cc1`, the Potency result in assay [1], in assay [4], in assay [5], in assay [6], in [7] and in assay [9] was “inactive” each time. For the same compound, the Potency entry in assay [11], in [12], in assay [13] and in assay [15] was “inactive” throughout. Besides, the Potency in [3] is 6.95 µM (active); in assay [17], 3.1 µM (active). Besides, the outcome in [8] and in [10] was inactive.

Turning to `O=[N+]([O-])c1cc(Cl)c(Cl)c(Cl)c1Cl`, the Potency entry in assay [1], in assay [2], in assay [3], in assay [4], in [5] and in assay [6] was “inactive” throughout. For the same compound, the Potency entry in [7], in assay [9], in assay [11], in assay [12], in [13] and in [15] was “inactive” throughout. Moreover, the compound was classed as inactive in [8] and in assay [10].

As to `O=c1cccccc1O`, the Potency entry in assay [1], in assay [2], in assay [3], in assay [4], in [6] and in assay [7] was “inactive” in each case. Besides, the Potency result in [11], in [13], in [14], in assay [15] and in assay [16] was “inactive” each time. The Potency in assay [17] was 3.93 µM (active). The result in assay [8] and in [10] was inactive.

Turning to `CCCCCCCC/C=C/CCCCCCCC1=NCCN1CCO`, the Potency was 43.3 µM (active) in assay [1], 54.5 µM (active) in [3] and 54.5 µM (active) in [17]. Moreover, the Potency entry in assay [4], in assay [5], in [6], in [7], in [9] and in assay [11] was “inactive” each time. The Potency result in assay [13], in assay [14] and in [15] was “inactive” in each case. Moreover, the call in assay [8] and in assay [10] was inactive.

Consider `[Cl][Au]([Cl])[Cl]`, for which the Potency in assay [1] is 68.6 µM (active); in assay [2] it was 30.6 µM (active). Further, the Potency result in assay [3], in assay [4], in assay [5], in assay [6], in assay [7] and in [9] was “inactive” throughout. The Potency result in [11], in assay [13], in [14] and in assay [15] was “inactive” each time. Also, the compound was called inactive in assay [8] and in assay [10].
